Screening results (PubChem BioAssay)
NLRP3 yeast inh: NALP3 inflammasome inhibitors in reconstituted yeast, primary screen, luminescence, uHTS; Yeast reconstituted NLRP3/ASC/caspase-1, beta-gal luminescence, 24 h; inhibition, % at 10 µM; actives 0.39% (n = 330,000); AID 2825, 2010;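 active = inhibition of 50% or more; inactive = inhibition below 50%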;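 note: plate controls were induced DMSO wells for no effect and uninduced yeast grown without galactose for full effect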
TIM10 inh: growth inhibitors of isogenic TIM10 control yeast, primary screen, counter-screen for tim10-1 yeast inhibitor project, luminescence, uHTS. AID 463195, 2010. actives 1.4% (n = 330,000). S. cerevisiae TIM10 strain growth, BacTiter-Glo luminescence, 24 h. inhibition, % at 10 µM;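 active = inhibition of 40% or more at the single tested concentration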;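 note: wild-type TIM10 isogenic control strain grown at permissive 25 °C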
SKKanGAS inh: S. pyogenes SKKanGAS growth inhibitors in kanamycin, primary screen, streptokinase expression inhibitor project, SKKanGAS strain, BacTiter-Glo luminescence; inhibition, % at 7.5 µM; actives 1.3% (n = 300,000); 6 h;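 active = mean replicate score, as percent of positive control median, at least 50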;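 note: strain carries kanamycin resistance gene driven by streptokinase promoter and grows in 40 µg/ml kanamycin; loss of luminescence reflects streptokinase promoter inhibition or plain growth inhibition; 0% = median of DMSO wells and 100% = positive control at its reference dose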
tim23-1 inh: growth inhibitors of tim23-1 mutant yeast, primary screen, luminescence, uHTS; actives 1.3% (n = 330,000); AID 463212, 2010; inhibition, % at 20 µM; S. cerevisiae tim23-1 growth, BacTiter-Glo luminescence, 24 h;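 active = growth inhibition of the mutant yeast at or above 50%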;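 note: temperature-sensitive mutant grown at 25 °C; plate controls were DMSO-treated mutant yeast for no effect and medium wells lacking yeast for full effect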
PfHsp90 set2: growth inhibition of PfHsp90-expressing yeast, primary screen, antimalarial PfHsp90 inhibitor project, S. cerevisiae, BacTiter-Glo luminescence, single point, set 2; BacTiter-Glo ATP, 48 h; yeast lacking PDR1 and PDR3 efflux regulators; inhibition, % at 9.4 µM; actives 0.32% (n = 310,000);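 active = every replicate shows inhibition above about 80%, whatever the replicate mean, limit read from the data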;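 note: 0% = DMSO neutral controls and 100% = 20 µM radicicol positive controls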
tim10-1 inh: growth inhibitors of tim10-1 mutant yeast, primary screen, luminescence, uHTS; S. cerevisiae tim10-1 ts strain growth, BacTiter-Glo, 24 h; inhibition, % at 20 µM; actives 2.2% (n = 330,000); AID 463190, 2010;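 active = inhibition of at least 40%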;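 note: mutant grown at 25 °C; 0% = DMSO wells with yeast and 100% = wells holding no yeast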
tim23-1 confirm: tim23-1 mutant yeast growth inhibitors, confirmation, luminescence, single concentration; shares compounds with tim23-1 inh; S. cerevisiae tim23-1 growth, BacTiter-Glo luminescence, 24 h; inhibition, % at 20 µM; actives 83% (n = 4,400); AID 463218, 2010;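 active = inhibition above about 39% in either of two replicate wells at 20 µM, limit read from the data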;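 note: temperature-sensitive tim23-1 mutant grown at 25 °C; 0% = DMSO wells with yeast and 100% = medium wells without yeast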
Starred values were filed as active, the others as inactive; . = no result given. Only some compounds are listed: those with a hit (about 4.6% of all), similar ones and a draw of the others.

SMILES	NLRP3 yeast inh	TIM10 inh	SKKanGAS inh	tim23-1 inh	PfHsp90 set2	tim10-1 inh	tim23-1 confirm
O=C(Nc1cccc(Br)c1)C1CCCC1	40.6	32.9	-4.3	64.5*	.	8.4	62.5*
COc1ccc2ccccc2c1/C=N\NC(=O)c1ccc(C)s1	28.3	21.1	.	51.0*	-7.8	9.0	38.5
Cn1cc(C(=O)CCl)c2ccccc21	.	.	4.5	.	5.1	.	.
O=[N+]([O-])c1ccc(S(=O)(=O)NN=CCCc2ccccc2)cc1	.	.	.	.	1.6	.	.
Cc1cc(OCC(=O)NCc2ccccn2)c2c(C)c(Cc3ccccc3)c(=O)oc2c1	-0.8	14.4	18.7	13.6	-20.3	26.2	.
Cc1nnc2n(Cc3ccccc3)c(=O)c3c4c(sc3n12)COC(C(C)C)C4 (stereo not given)	7.2	-1.0	3.6	54.9*	-12.0	26.4	37.8
Cc1cccnc1NC(=O)c1ccc([N+](=O)[O-])o1	-4.4	8.6	2.9	26.8	9.7	16.8	.
COc1cc2cnc(-c3ccccc3)cc2cc1OC	46.5	7.7	.	51.7*	11.8	-7.8	44.5*
CC(C(=O)NC1CCCCCC1)c1ccc([N+](=O)[O-])cc1 (stereo not given)	20.1	-2.0	-4.6	23.9	-19.9	12.8	.
O=C(COC(=O)C12CC3CC(CC(C3)C1)C2)Nc1ccccc1F	6.2	38.0	-4.9	33.6	-1.2	27.1	.
O=C(NCCCN1CCOCC1)c1ccc(Cl)cc1Cl	15.6	-17.2	-6.0	2.9	30.8	-2.9	.
COc1ccc(CNC(=O)c2ccc(CS(=O)(=O)c3ccc(C)cc3)o2)cc1	3.4	7.1	-6.5	0.8	3.6	-4.2	.
Cc1cc(N)n2nc(C)c(-c3ccc(Cl)cc3)c2n1	19.9	39.5	-6.5	62.9*	-7.1	33.9	71.8*
CN(C1CCCCC1)C(CNS(=O)(=O)c1ccccc1)c1ccccc1 (stereo not given)	4.0	4.3	-2.1	6.6	21.4	6.4	.
C[C@@H]1CCCCCCCCC(=O)OCCN(C(=O)OC(C)(C)C)[C@H](C)CCCCCCCCC(=O)OCCN(C(=O)OC(C)(C)C)[C@H](C)CCCCCCCCC(=O)OCCN1C(=O)OC(C)(C)C	5.0	-0.6	.	-6.1	.	-12.3	.
CS(=O)(=O)c1ccc([C@@H](O)[C@@H](CF)NC(=O)C(Cl)Cl)cc1	-8.0	6.2	.	7.8	9.7	6.1	.
O=C(Oc1ccc(Cl)c2cccnc12)c1ccco1	17.9	22.6	86.6*	51.8*	-41.6	26.6	45.7*
Cn1c(=O)c2c(SCC(=O)N3CCCCC3)nc(-c3ccccc3F)nc2n(C)c1=O	4.6	2.0	37.4	3.5	-4.7	20.3	.
CCC(CC)C(=O)Nc1c(C(=O)N2CCN(c3ccccc3)CC2)oc2ccccc12	7.0	28.1	9.2	51.2*	-3.4	39.0	42.0*
C=CC[C@H](CC(=O)NCCO)C(=O)N[C@H](COC(=O)[C@H](CC=C)CC(=O)OC(C)(C)C)Cc1c[nH]c2ccccc12	-4.1	12.3	.	21.3	7.1	9.9	.
Cc1cccn2c(=O)c3cc(C(=O)NC4CCCC4)c(=N)n(CC4CCCO4)c3nc12 (stereo not given)	-0.2	5.3	1.1	3.2	-15.6	-3.7	.
Cc1c(Cl)cccc1NC(=S)N1CCOCC1	11.0	-1.0	4.6	6.9	-10.0	-3.9	.
CCN(CC)c1ccc2c(C)c(-c3ccc(N)cc3)c(=O)oc2c1	14.4	37.6	-2.3	55.5*	-5.9	24.2	66.8*
S=c1[nH]nc(COc2ccccc2)n1/N=C/c1cccc(Cl)c1Cl	24.7	39.0	9.2	61.2*	-46.1	31.6	44.4*
CC(=O)NC(c1ccc(C)cc1)c1cc(Cl)c2cccnc2c1O (stereo not given)	47.9	-2.2	97.6*	62.3*	114.5*	-2.9	67.5*
Cc1snc(SCc2ccc(F)cc2)c1C#N	37.8	-21.4	4.8	9.0	3.1	0.6	.
